Laboratory results reported in paper PMC8384837, “Expanding the binding specificity for RNA recognition by a PUF domain”.

What was measured:
Assay in all cases: yeast three-hybrid, YBZ-1, SC-Leu-His + 0.5 mM 3-AT, 4 days
Settings in all cases: tags: N-Gal4 AD-HA kept; label: inside an RPR1-promoter hybrid RNA with tandem MS2 sites; ssRNA
PUM1 PUF domain R8-LYF = PUM1 PUF domain R8-LYF (Homo sapiens, UniProt Q14671 828-1176, N1122L;Q1126F)
Summary of the method: (§1)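 The interaction score is the log change in how often each variant appears, from input to selection. Frequencies came from PCR-amplified, Illumina-sequenced repeat regions of Pumilio-1 PUF domain libraries grown in strain YBZ-1 (LexA–MS2 coat fusion, HIS3 reporter) alongside matching RNA elements. Input plates were SC-Leu and selection plates were SC-Leu-His + 0.5 mM 3-AT, each for four days, and the log2 calculation used a pseudocount of 1 where a variant was absent.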

PUM1 PUF domain R8-HWP = PUM1 PUF domain R8-HWP (Homo sapiens, UniProt Q14671 828-1176, N1122H;Y1123W;Q1126P)
Sequence of PUM1 PUF domain R8-HWP (Q14671 828-1176 N1122H/Y1123W/Q1126P): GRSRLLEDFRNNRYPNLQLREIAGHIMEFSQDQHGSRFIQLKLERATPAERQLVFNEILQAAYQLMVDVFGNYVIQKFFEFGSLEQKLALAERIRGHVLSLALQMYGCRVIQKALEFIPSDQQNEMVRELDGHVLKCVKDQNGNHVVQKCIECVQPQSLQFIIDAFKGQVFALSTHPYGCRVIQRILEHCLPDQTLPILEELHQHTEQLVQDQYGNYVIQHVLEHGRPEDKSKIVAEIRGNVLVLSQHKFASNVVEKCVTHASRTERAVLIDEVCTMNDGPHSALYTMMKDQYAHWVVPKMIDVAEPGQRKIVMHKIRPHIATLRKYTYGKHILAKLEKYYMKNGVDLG
Summary of the method: as §1

PUM1 PUF domain R8-RGR = PUM1 PUF domain R8-RGR (Homo sapiens, UniProt Q14671 828-1176, N1122R;Y1123G;Q1126R)
Sequence of PUM1 PUF domain R8-RGR (Q14671 828-1176 N1122R/Y1123G/Q1126R): as the sequence (Q14671 828-1176 N1122H/Y1123W/Q1126P) above, with H295R, W296G, P299R counted along it
Summary of the method: as §1

PUM1 PUF domain R2-LIM = PUM1 PUF domain R2-LIM (Homo sapiens, UniProt Q14671 828-1176, N899L;Y900I;Q903M)
Sequence of PUM1 PUF domain R2-LIM (Q14671 828-1176 N899L/Y900I/Q903M): as the sequence (Q14671 828-1176 N1122H/Y1123W/Q1126P) above, with N72L, Y73I, Q76M, H295N, W296Y, P299Q counted along it
Summary of the method: as §1

PUM1 PUF domain R3-IWY = PUM1 PUF domain R3-IWY (Homo sapiens, UniProt Q14671 828-1176, C935I;R936W;Q939Y)
Sequence of PUM1 PUF domain R3-IWY (Q14671 828-1176 C935I/R936W/Q939Y): as the sequence (Q14671 828-1176 N1122H/Y1123W/Q1126P) above, with C108I, R109W, Q112Y, H295N, W296Y, P299Q counted along it
Summary of the method: as §1

PUM1 PUF domain R1-RRI = PUM1 PUF domain R1-RRI (Homo sapiens, UniProt Q14671 828-1176, S863R;Q867I)
Sequence of PUM1 PUF domain R1-RRI (Q14671 828-1176 S863R/Q867I): as the sequence (Q14671 828-1176 N1122H/Y1123W/Q1126P) above, with S36R, Q40I, H295N, W296Y, P299Q counted along it
Summary of the method: as §1

PUM1 PUF domain R1-IWR = PUM1 PUF domain R1-IWR (Homo sapiens, UniProt Q14671 828-1176, S863I;R864W;Q867R)
Sequence of PUM1 PUF domain R1-IWR (Q14671 828-1176 S863I/R864W/Q867R): as the sequence (Q14671 828-1176 N1122H/Y1123W/Q1126P) above, with S36I, R37W, Q40R, H295N, W296Y, P299Q counted along it
Summary of the method: as §1

PUM1 PUF domain R1-TLF = PUM1 PUF domain R1-TLF (Homo sapiens, UniProt Q14671 828-1176, S863T;R864L;Q867F)
Sequence of PUM1 PUF domain R1-TLF (Q14671 828-1176 S863T/R864L/Q867F): as the sequence (Q14671 828-1176 N1122H/Y1123W/Q1126P) above, with S36T, R37L, Q40F, H295N, W296Y, P299Q counted along it
Summary of the method: as §1

PUM1 PUF domain R1-RIS = PUM1 PUF domain R1-RIS (Homo sapiens, UniProt Q14671 828-1176, S863R;R864I;Q867S)
Sequence of PUM1 PUF domain R1-RIS (Q14671 828-1176 S863R/R864I/Q867S): as the sequence (Q14671 828-1176 N1122H/Y1123W/Q1126P) above, with S36R, R37I, Q40S, H295N, W296Y, P299Q counted along it
Summary of the method: as §1

PUM1 PUF domain R5-HHH = PUM1 PUF domain R5-HHH (Homo sapiens, UniProt Q14671 828-1176, C1007H;R1008H;Q1011H)
Sequence of PUM1 PUF domain R5-HHH (Q14671 828-1176 C1007H/R1008H/Q1011H): as the sequence (Q14671 828-1176 N1122H/Y1123W/Q1126P) above, with C180H, R181H, Q184H, H295N, W296Y, P299Q counted along it
Summary of the method: as §1

PUM1 PUF domain R5-QHV = PUM1 PUF domain R5-QHV (Homo sapiens, UniProt Q14671 828-1176, C1007Q;R1008H;Q1011V)
Sequence of PUM1 PUF domain R5-QHV (Q14671 828-1176 C1007Q/R1008H/Q1011V): as the sequence (Q14671 828-1176 N1122H/Y1123W/Q1126P) above, with C180Q, R181H, Q184V, H295N, W296Y, P299Q counted along it
Summary of the method: as §1

PUM1 PUF domain R5-DHW = PUM1 PUF domain R5-DHW (Homo sapiens, UniProt Q14671 828-1176, C1007D;R1008H;Q1011W)
Sequence of PUM1 PUF domain R5-DHW (Q14671 828-1176 C1007D/R1008H/Q1011W): as the sequence (Q14671 828-1176 N1122H/Y1123W/Q1126P) above, with C180D, R181H, Q184W, H295N, W296Y, P299Q counted along it
Summary of the method: as §1

[1] = target: PUM1 PUF domain R2-VFQ R3-THE R4-TFR (Homo sapiens, UniProt Q14671 828-1176, N899V;Y900F;C935T;R936H;Q939E;N971T;H972F;Q975R)
Sequence of PUM1 PUF domain R2-VFQ R3-THE R4-TFR (Q14671 828-1176 N899V/Y900F/C935T/R936H/Q939E/N971T/H972F/Q975R): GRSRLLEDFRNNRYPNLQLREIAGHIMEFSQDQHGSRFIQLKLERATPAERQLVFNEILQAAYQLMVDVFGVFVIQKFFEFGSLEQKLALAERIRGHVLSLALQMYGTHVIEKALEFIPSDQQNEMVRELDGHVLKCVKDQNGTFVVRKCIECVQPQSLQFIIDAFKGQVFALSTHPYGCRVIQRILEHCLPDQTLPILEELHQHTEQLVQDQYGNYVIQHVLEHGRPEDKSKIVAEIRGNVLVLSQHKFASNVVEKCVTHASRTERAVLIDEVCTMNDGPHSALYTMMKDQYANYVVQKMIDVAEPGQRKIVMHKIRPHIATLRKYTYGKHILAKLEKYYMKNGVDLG
Summary of the method: as §1

PUM1 PUF domain R5-TEE = PUM1 PUF domain R5-TEE (Homo sapiens, UniProt Q14671 828-1176, C1007T;R1008E;Q1011E)
Sequence of PUM1 PUF domain R5-TEE (Q14671 828-1176 C1007T/R1008E/Q1011E): as the sequence (Q14671 828-1176 N1122H/Y1123W/Q1126P) above, with C180T, R181E, Q184E, H295N, W296Y, P299Q counted along it
Summary of the method: as §1

PUM1 PUF domain R5-DRQ = PUM1 PUF domain R5-DRQ (Homo sapiens, UniProt Q14671 828-1176, C1007D)
Sequence of PUM1 PUF domain R5-DRQ (Q14671 828-1176 C1007D): as the sequence (Q14671 828-1176 N1122H/Y1123W/Q1126P) above, with C180D, H295N, W296Y, P299Q counted along it
Summary of the method: as §1

PUM1 PUF domain R5-KRP = PUM1 PUF domain R5-KRP (Homo sapiens, UniProt Q14671 828-1176, C1007K;Q1011P)
Sequence of PUM1 PUF domain R5-KRP (Q14671 828-1176 C1007K/Q1011P): as the sequence (Q14671 828-1176 N1122H/Y1123W/Q1126P) above, with C180K, Q184P, H295N, W296Y, P299Q counted along it
Summary of the method: as §1

PUM1 PUF domain R4-CRS = PUM1 PUF domain R4-CRS (Homo sapiens, UniProt Q14671 828-1176, N971C;H972R;Q975S)
Sequence of PUM1 PUF domain R4-CRS (Q14671 828-1176 N971C/H972R/Q975S): as the sequence (Q14671 828-1176 N1122H/Y1123W/Q1126P) above, with N144C, H145R, Q148S, H295N, W296Y, P299Q counted along it
Summary of the method: as §1

PUM1 PUF domain R5-CTR = PUM1 PUF domain R5-CTR (Homo sapiens, UniProt Q14671 828-1176, R1008T;Q1011R)
Sequence of PUM1 PUF domain R5-CTR (Q14671 828-1176 R1008T/Q1011R): as the sequence (Q14671 828-1176 N1122H/Y1123W/Q1126P) above, with R181T, Q184R, H295N, W296Y, P299Q counted along it
Summary of the method: as §1

Sequence of PUM1 PUF domain R8-LYF (Q14671 828-1176 N1122L/Q1126F): as the sequence (Q14671 828-1176 N1122H/Y1123W/Q1126P) above, with H295L, W296Y, P299F counted along it

“GGCUAGAACUAGUGGAUCCCCCGGCGCCCGGCGGCUCGAGCCCGGGUAAGCGUAAAUAGUCUGCAUGCCGCCGGGCGCCAUGCCUGCAGGUCGACUCUAGAAAACAUG” was tested, and the binding signal (PUM1 PUF domain R8-LYF) was 2.3 log2 enrichment (interaction score), the binding signal (PUM1 PUF domain R8-HWP) was 5.59 log2 enrichment (interaction score) and the binding signal (PUM1 PUF domain R8-RGR) was 2.53 log2 enrichment (interaction score).
“GGCUAGAACUAGUGGAUCCCCCGGCGCCCGGCGGCUCGAGCCCGGGUAAGUGUAAAGAGUCUGCAUGCCGCCGGGCGCCAUGCCUGCAGGUCGACUCUAGAAAACAUG” was tested, and the binding signal (PUM1 PUF domain R2-LIM) was 3.94 log2 enrichment (interaction score).
In the case of “GGCUAGAACUAGUGGAUCCCCCGGCGCCCGGCGGCUCGAGCCCGGGUAAGUGUAAGUAGUCUGCAUGCCGCCGGGCGCCAUGCCUGCAGGUCGACUCUAGAAAACAUG”, the binding signal (PUM1 PUF domain R3-IWY) is reported as 1.76 log2 enrichment (interaction score).
For “GGCUAGAACUAGUGGAUCCCCCGGCGCCCGGCGGCUCGAGCCCGGGUAAGUGUAAUUAGUCUGCAUGCCGCCGGGCGCCAUGCCUGCAGGUCGACUCUAGAAAACAUG”, the binding signal (PUM1 PUF domain R3-IWY) was 3.36 log2 enrichment (interaction score).
With “GGCUAGAACUAGUGGAUCCCCCGGCGCCCGGCGGCUCGAGCCCGGGUAAGUGUAAAUCGUCUGCAUGCCGCCGGGCGCCAUGCCUGCAGGUCGACUCUAGAAAACAUG” the binding signal (PUM1 PUF domain R1-RRI) was 3.61 log2 enrichment (interaction score) and the binding signal (PUM1 PUF domain R1-IWR) was 2.56 log2 enrichment (interaction score).
With “GGCUAGAACUAGUGGAUCCCCCGGCGCCCGGCGGCUCGAGCCCGGGUAAGUGUAAAUUGUCUGCAUGCCGCCGGGCGCCAUGCCUGCAGGUCGACUCUAGAAAACAUG” the binding signal (PUM1 PUF domain R1-IWR) was 1.52 log2 enrichment (interaction score), the binding signal (PUM1 PUF domain R1-TLF) was 4.45 log2 enrichment (interaction score) and the binding signal (PUM1 PUF domain R1-RIS) was 3.81 log2 enrichment (interaction score).
With “GGCUAGAACUAGUGGAUCCCCCGGCGCCCGGCGGCUCGAGCCCGGGUAAGUGUUAAUAGUCUGCAUGCCGCCGGGCGCCAUGCCUGCAGGUCGACUCUAGAAAACAUG” the binding signal (PUM1 PUF domain R5-HHH) was 5.29 log2 enrichment (interaction score), the binding signal (PUM1 PUF domain R5-QHV) was 3.88 log2 enrichment (interaction score) and the binding signal (PUM1 PUF domain R5-DHW) was 3.46 log2 enrichment (interaction score).
With “GGCUAGAACUAGUGGAUCCCCCGGCGCCCGGCGGCUCGAGCCCGGGUAAGUGUACGAAGUCUGCAUGCCGCCGGGCGCCAUGCCUGCAGGUCGACUCUAGAAAACAUG” the binding signal [1] was 3.9 log2 enrichment (interaction score).
For “GGCUAGAACUAGUGGAUCCCCCGGCGCCCGGCGGCUCGAGCCCGGGUAAGUGUGAAUAGUCUGCAUGCCGCCGGGCGCCAUGCCUGCAGGUCGACUCUAGAAAACAUG”, the binding signal (PUM1 PUF domain R5-TEE) was 3.25 log2 enrichment (interaction score), the binding signal (PUM1 PUF domain R5-DRQ) was 3.23 log2 enrichment (interaction score) and the binding signal (PUM1 PUF domain R5-KRP) was 0.17 log2 enrichment (interaction score).
For “GGCUAGAACUAGUGGAUCCCCCGGCGCCCGGCGGCUCGAGCCCGGGUAAGUGUAAAUAGUCUGCAUGCCGCCGGGCGCCAUGCCUGCAGGUCGACUCUAGAAAACAUG”, the binding signal (PUM1 PUF domain R8-RGR) was 1.23 log2 enrichment (interaction score), the binding signal (PUM1 PUF domain R4-CRS) was 2.69 log2 enrichment (interaction score) and the binding signal (PUM1 PUF domain R5-CTR) was 1.1 log2 enrichment (interaction score).
In the case of “GGCUAGAACUAGUGGAUCCCCCGGCGCCCGGCGGCUCGAGCCCGGGUAAGUGUCAAUAGUCUGCAUGCCGCCGGGCGCCAUGCCUGCAGGUCGACUCUAGAAAACAUG”, the binding signal (PUM1 PUF domain R5-DRQ) is reported as 3.34 log2 enrichment (interaction score), the binding signal (PUM1 PUF domain R5-KRP) is reported as 2.24 log2 enrichment (interaction score) and the binding signal (PUM1 PUF domain R5-CTR) is reported as 4.38 log2 enrichment (interaction score).
